From PubChem
KB-3-1 cytotox – kills parental KB-3-1 adenocarcinoma cells. KB-3-1 viability, CellTiter-Glo ATP luminescence, 72 h. Potency, µM (highest dose often 46.1 µM), most hits filed as cytotoxic. hit rate 1.4% among 400,000. AID 1347075; note: nearly all actives have a fitted effect of over 60% in size
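Parental KB-3-1 viability, qHTS format: 72 h compound exposure, 37 °C; CellTiter-Glo; media-only wells and DMSO plates as controls; concentration-effect fits on corrected data.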
PINK1 expr mod – PINK1 expression modulation. PINK1 immunofluorescence, high-content cytometry, 24 h. Potency, µM (top dose mostly 76.6 µM), hits mostly activators. hit rate 0.2% among 410,000. AID 624263; active = well fitted activation curve with a large enough effect; inconclusive = small, poorly fitted or top-dose-only effect; cell line not stated here; note: nearly all actives have a fitted effect of over 65% in size
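Cells are seeded, rested 12 hours, then given compound at five concentrations or DMSO for 24 hours. After fixation, blocking and antibody staining, PINK1 amount and mitochondrial localization are scored; CCCP serves as control.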
12-LOX inh – ALOX12 (human) lipoxygenase inhibition; hit rate 1.1% among 580,000; Potency, µM (titrated, usually from 108 µM), hits mostly inhibitors; P18054; purified 12hLO, xylenol orange hydroperoxide absorbance
Target sequence (P18054 whole entry, looked up): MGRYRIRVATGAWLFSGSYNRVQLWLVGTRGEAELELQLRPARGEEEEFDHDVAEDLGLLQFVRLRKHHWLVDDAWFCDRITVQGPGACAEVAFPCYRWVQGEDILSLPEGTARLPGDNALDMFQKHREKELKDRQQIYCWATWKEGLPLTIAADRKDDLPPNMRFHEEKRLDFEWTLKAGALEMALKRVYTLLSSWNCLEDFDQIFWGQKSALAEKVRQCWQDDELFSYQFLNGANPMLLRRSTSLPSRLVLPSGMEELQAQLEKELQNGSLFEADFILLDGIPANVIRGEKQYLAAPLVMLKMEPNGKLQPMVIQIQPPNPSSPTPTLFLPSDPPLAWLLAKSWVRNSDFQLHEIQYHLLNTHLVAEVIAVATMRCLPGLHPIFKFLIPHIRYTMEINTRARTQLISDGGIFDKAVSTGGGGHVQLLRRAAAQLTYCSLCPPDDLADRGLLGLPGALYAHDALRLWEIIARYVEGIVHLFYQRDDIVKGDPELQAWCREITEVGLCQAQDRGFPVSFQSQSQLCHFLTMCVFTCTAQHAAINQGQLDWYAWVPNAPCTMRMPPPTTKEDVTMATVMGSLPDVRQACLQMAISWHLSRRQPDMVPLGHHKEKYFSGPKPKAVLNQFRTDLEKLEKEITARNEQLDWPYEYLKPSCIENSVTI
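Hydroperoxide product was detected by ferrous iron/xylenol orange as the 573 to 405 nm absorbance ratio. Arachidonic acid at 40 uM (final) was turned over for 30 min at room temperature by 150 nM human 12hLO, pH 7.0 Hepes buffer, after 15 min compound preincubation.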
KB-V1 cytotox – KB-V1 MDR subline cytotoxicity | KB-V1 MDR cells viability, CellTiter-Glo, 72 h | Potency, µM (titrated, usually from 46.1 µM), most hits filed as cytotoxic | hit rate 3.4% among 400,000 | AID 1347076; note: nearly all actives have a fitted effect of over 60% in size
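Potencies derive from concentration-effect curves fitted to normalized luminescence (CellTiter-Glo) of KB-V1 cells treated for 72 h at 37 degrees C in phenol-red-free DMEM containing 10% FBS.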
MCF10A rereplic – induces DNA re-replication in MCF 10a normal breast cells | MCF 10A DNA re-replication, Hoechst nuclear intensity, 48 h | Potency, µM (top dose mostly 46.1 µM), hits mostly activators | hit rate 2.9% among 350,000 | AID 624296; note: nearly all actives have a fitted effect of over 50% in size
SW480 rereplic – DNA re-replication induction in SW480 cells. SW480 DNA re-replication, Hoechst DNA content imaging, 48 h. Potency, µM (titrated, usually from 46.1 µM), hits mostly activators. hit rate 1.8% among 340,000. AID 624297; note: nearly all actives have a fitted effect of over 55% in size
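Per well, 250 cells were exposed to pinned compound for 48 hr. Nuclear DNA was visualised with Hoechst (40 min, 37 C) and total object intensity recorded by fluorescence scanning.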
Of the large screens only hits and unclear results are named; the others gave an inactive call; ! = a repeat was not active. Hits are enriched below; roughly 5.8% of the tested compounds scored in any of these assays. Unless noted, calls come from the whole dose curve; as a rule, active = well fitted curve in the direction sought with a large enough effect; inconclusive = small, poorly fitted or top-dose-only effect, or another doubt; inactive = no such curve, though single readings can be large; an effect the other way counts as inactive or inconclusive.

Cc1ccc(C)c(NS(=O)(=O)c2ccc3[nH]c(=O)[nH]c3c2)c1	none
N#Cc1ccccc1OCCN1C(=O)c2ccccc2C1=O	MCF10A rereplic 12µM
CCCCn1c2nc3ccccc3nc2c2c(=O)n(CCC(C)C)cnc21	none
CCOC(=O)c1c(NC(=O)/C=C/C(=O)O)sc(C)c1-c1ccc(C)c(C)c1	MCF10A rereplic 4.1µM
Cc1ccc(O)c(C(=O)c2cnc3c(c2)CN(C)C(=O)N3)c1	KB-3-1 cytotox inconclusive, KB-V1 cytotox 7.9µM, MCF10A rereplic inconclusive, SW480 rereplic inconclusive
CCOC(=O)N1CCN(C(=O)c2ccc3nc(SCc4ccc(F)cc4)n(C)c3c2)CC1	KB-V1 cytotox 9.2µM
CC(=O)c1ccc(SCC(=O)NCCC2=CCCCC2)c(F)c1	none (no result: KB-3-1 cytotox, PINK1 expr mod, KB-V1 cytotox, MCF10A rereplic, SW480 rereplic)
COc1ccc(C(=O)NC2CC2)cc1C	none (no result: KB-3-1 cytotox, PINK1 expr mod, KB-V1 cytotox, MCF10A rereplic, SW480 rereplic)
COC(=O)c1[nH]c2cc(Cl)ccc2c1C=O	none (no result: KB-3-1 cytotox, PINK1 expr mod, KB-V1 cytotox, MCF10A rereplic, SW480 rereplic)
COc1ccc(-c2nc(NC(=O)C3CC(=O)N(c4ccc5c(c4)OCCO5)C3)sc2C)cc1 (stereo unspecified)	KB-3-1 cytotox 13µM!, KB-V1 cytotox inconclusive, MCF10A rereplic 3.26µM, SW480 rereplic 4.11µM
Oc1cccc(C2c3[nH]c4ccccc4c3CCN2Cc2ccc3c(c2)CCO3)c1 (stereo unspecified)	KB-3-1 cytotox 21µM, KB-V1 cytotox 18µM, MCF10A rereplic 16µM, SW480 rereplic inconclusive
CC1=C(SCc2ccccc2)C(=O)c2ccccc2C1=O	KB-3-1 cytotox inconclusive, 12-LOX inh 13µM, KB-V1 cytotox inconclusive, MCF10A rereplic 3.7µM, SW480 rereplic 3.7µM
CC(C)(C)c1ccccc1OCC(=O)Nc1ccccc1C(=O)NCc1cccnc1	KB-V1 cytotox 18µM, MCF10A rereplic inconclusive
Brc1ccc2c(c1)C(c1cccs1)=NNC(c1cccnc1)=N2	KB-V1 cytotox 21µM
O=C(CSc1nc2cc(Cl)ccc2s1)NC1CCCCC1	none (no result: KB-3-1 cytotox, PINK1 expr mod, KB-V1 cytotox, MCF10A rereplic, SW480 rereplic)
CNC(=O)COC(=O)/C=C/c1cn(-c2ccccc2)nc1-c1ccc(C)o1	none
CCN(C(=O)c1cnc(N2CCOCC2)c2ccccc12)c1cccc(C)c1	none (no result: KB-3-1 cytotox, PINK1 expr mod, KB-V1 cytotox, MCF10A rereplic, SW480 rereplic)
Cc1ccc(-c2nn(-c3ccccc3)cc2/C=C/C(=O)Nc2nccs2)cc1	MCF10A rereplic inconclusive
COc1ccc2cc(-c3cc(C(=O)OCC(=O)NC4CCS(=O)(=O)C4)c4ccccc4n3)ccc2c1 (stereo unspecified)	MCF10A rereplic 7.3µM, SW480 rereplic inconclusive
Oc1ccc(Nc2nc(N3CCCC3)c3ccccc3n2)cc1	KB-3-1 cytotox 9.2µM, 12-LOX inh inconclusive, MCF10A rereplic inconclusive, SW480 rereplic inconclusive
Cc1cc(C)c(C(N)C(=O)O)c(C)c1 (stereo unspecified)	none (no result: KB-3-1 cytotox, PINK1 expr mod, KB-V1 cytotox, MCF10A rereplic, SW480 rereplic)
O=C(Nc1ccnn1C1CCN(Cc2cccc(O)c2)CC1)C1CCCC1	none
Cc1ccc(-n2nc3c(N4CCC(C(=O)NCc5ccccc5C)CC4)nnc(C)c3c2C)cc1	KB-3-1 cytotox inconclusive, KB-V1 cytotox inconclusive, MCF10A rereplic inconclusive (no result: 12-LOX inh)
Cn1nccc1-c1nccc2c(=O)cc(N3CCOCC3)oc12	none (no result: KB-3-1 cytotox, PINK1 expr mod, KB-V1 cytotox, MCF10A rereplic, SW480 rereplic)
CCOC(=O)c1c(-c2ccccc2)oc2ccc(O)c(CN3CCN(C)CC3)c12	KB-3-1 cytotox inconclusive, 12-LOX inh inconclusive, KB-V1 cytotox 21µM, MCF10A rereplic 23µM
CN(C(=O)c1cc(C2CC2)nc2ccccc12)c1ccccc1	none (no result: KB-3-1 cytotox, PINK1 expr mod, KB-V1 cytotox, MCF10A rereplic, SW480 rereplic)
Cc1nc(SCC(=O)Nc2ccc(Cl)cc2)c(C#N)c2c1CCCC2	none (no result: KB-3-1 cytotox, PINK1 expr mod, KB-V1 cytotox, MCF10A rereplic, SW480 rereplic)
CC(C)CC(c1nnnn1Cc1ccco1)N1CCN(c2cccc(Cl)c2)CC1 (stereo unspecified)	KB-3-1 cytotox 10µM, 12-LOX inh inconclusive, KB-V1 cytotox inconclusive, MCF10A rereplic inconclusive, SW480 rereplic inconclusive
CCc1nc2c(c(-c3ccc(Cl)cc3)n1)CN(S(=O)(=O)c1ccccc1)CC2	none (no result: KB-3-1 cytotox, PINK1 expr mod, KB-V1 cytotox, MCF10A rereplic, SW480 rereplic)
CC(C)(C)c1ccc(NC(=O)CON=C(N)c2ccccc2)cc1	SW480 rereplic 0.29µM
Cc1cc(C)c(NS(=O)(=O)c2ccc(-c3cnc(C4CC4)o3)cc2)c(C)c1	KB-3-1 cytotox 0.461µM, KB-V1 cytotox 2.06µM (no result: MCF10A rereplic, SW480 rereplic)
O=C(c1cccc(S(=O)(=O)N2CCOCC2)c1)N1CCN(Cc2ccc3c(c2)OCO3)CC1	KB-V1 cytotox inconclusive
O=C(c1cccc(Cl)c1)N1CCN(c2cn[nH]c(=O)c2Cl)CC1	none (no result: KB-3-1 cytotox, PINK1 expr mod, KB-V1 cytotox, MCF10A rereplic, SW480 rereplic)
CC(C)N1CCC2(CC1)N=C(c1ccc3c(c1)OCO3)CC(c1cc(Cl)ccc1O)N2 (stereo unspecified)	KB-3-1 cytotox 15µM, KB-V1 cytotox inconclusive, MCF10A rereplic 5.8µM, SW480 rereplic inconclusive
Cc1cc(Cl)ccc1NC(=O)C1CCCN1S(=O)(=O)c1ccc2c(c1)CCCC(=O)N2 (stereo unspecified)	none (no result: MCF10A rereplic, SW480 rereplic)
